Potency, viability and outcome data for 13 molecules are collected here from PubChem BioAssay (NCATS).

Records with an inconclusive call do not appear. A number with no mark means an inactive call. Active and inactive are the calls of the source. Calls come from the whole dose curve; as a rule, active = well fitted curve in the direction sought with a large enough effect; inconclusive = small, poorly fitted or top-dose-only effect, or another doubt; inactive = no such curve, though single readings can be large; an effect the other way counts as inactive or inconclusive.

Assay [1] is described as follows: Quantitative High-Throughput drug screen in 47 multiple myeloma cell lines against the NCATS MIPE library collection: LP1_DSMZ cell viability assay (AID 1918982). Note: nearly all actives have a fitted effect of over 35% in size. Note: potency is the fitted concentration of half-maximal effect. A digest of the protocol: (§1)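 Inhibition of viability over 48 h was scored by ATP content (CellTiter-Glo) in 500-cell wells. Zero and full viability were defined by media-only and DMSO-only wells.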
Assay [2] can be described thus: Quantitative High-Throughput drug screen in 47 multiple myeloma cell lines against the NCATS MIPE library collection: KMS28PE_JCRB cell viability assay (AID 1918983). Note: nearly all actives have a fitted effect of over 35% in size. Note: potency is the fitted concentration of half-maximal effect. A digest of the protocol:
as §1

Assay [3] can be described thus: Quantitative High-Throughput drug screen in 47 multiple myeloma cell lines against the NCATS MIPE library collection: L363_DSMZ cell viability assay (AID 1918984). Note: nearly all actives have a fitted effect of over 40% in size. Note: potency is the fitted concentration of half-maximal effect. A digest of the protocol: as §1
The nature of assay [4]: Quantitative High-Throughput drug screen in 47 multiple myeloma cell lines against the NCATS MIPE library collection: KMS34_JCRB cell viability assay (AID 1918985). Note: nearly all actives have a fitted effect of over 40% in size. Note: potency is the fitted concentration of half-maximal effect. A digest of the protocol: as §1
The nature of assay [5]: Quantitative High-Throughput drug screen in 47 multiple myeloma cell lines against the NCATS MIPE library collection: OCIMY5_PLB cell viability assay (AID 1918988). Note: nearly all actives have a fitted effect of over 65% in size. Note: potency is the fitted concentration of half-maximal effect. The method in brief:
as §1

Assay [6] in a line: Quantitative High-Throughput drug screen in 47 multiple myeloma cell lines against the NCATS MIPE library collection: OPM1_PLB cell viability assay (AID 1918989). Note: nearly all actives have a fitted effect of over 40% in size. Note: potency is the fitted concentration of half-maximal effect. A digest of the protocol: as §1
Assay [7] can be described thus: Quantitative High-Throughput drug screen in 47 multiple myeloma cell lines against the NCATS MIPE library collection: PE2_PLB cell viability assay (AID 1919869). Note: nearly all actives have a fitted effect of over 35% in size. Note: potency is the fitted concentration of half-maximal effect. The method in brief: as §1
Assay [8] can be described thus: Quantitative High-Throughput drug screen in 47 multiple myeloma cell lines against the NCATS MIPE library collection: OPM2_DSMZ cell viability assay (AID 1919872). Note: nearly all actives have a fitted effect of over 30% in size. Note: potency is the fitted concentration of half-maximal effect. A digest of the protocol:
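Relative luminescence from CellTiter-Glo served as the viability signal, referenced to DMSO-treated (100%) and cell-free medium (0%) controls. Treatment lasted 48 hours at 37C with 500 cells per well.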

A short description of assay [9]: Quantitative High-Throughput drug screen in 47 multiple myeloma cell lines against the NCATS MIPE library collection: KMS11_JCRBsus cell viability assay (AID 1919873). Note: nearly all actives have a fitted effect of over 50% in size. Note: potency is the fitted concentration of half-maximal effect. A digest of the protocol:
as §1

Assay [10] can be described thus: Quantitative High-Throughput drug screen in 47 multiple myeloma cell lines against the NCATS MIPE library collection: KMS28BM_JCRB cell viability assay (AID 1919874). Note: nearly all actives have a fitted effect of over 35% in size. Note: potency is the fitted concentration of half-maximal effect. A digest of the protocol:
as §1

Assay [11] can be described thus: Quantitative High-Throughput drug screen in 47 multiple myeloma cell lines against the NCATS MIPE library collection: OCIMY7_PLB cell viability assay (AID 1918987). Note: potency is the fitted concentration of half-maximal effect; nearly all actives have a fitted effect of over 65% in size. The method in brief:
as §1

Assay [12] in a line: Quantitative High-Throughput drug screen in 47 multiple myeloma cell lines against the NCATS MIPE library collection: SKMM1_PLB cell viability assay (AID 1919863). For viability: series mostly up to about 46 µM. Note: nearly all actives have a fitted effect of over 35% in size. Note: potency is the fitted concentration of half-maximal effect. The note with it: SKMM1 myeloma viability, CellTiter-Glo ATP, 48 h; viability: hits give low values. A digest of the protocol: as §1
Assay [13] in a line: Quantitative High-Throughput drug screen in 47 multiple myeloma cell lines against the NCATS MIPE library collection: U266_ATCC cell viability assay (AID 1919864). Note: nearly all actives have a fitted effect of over 35% in size. Note: potency is the fitted concentration of half-maximal effect. The method in brief:
as §1

Assay [14] in a line: Quantitative High-Throughput drug screen in 47 multiple myeloma cell lines against the NCATS MIPE library collection: XG6_PLB cell viability assay (AID 1919865). Note: nearly all actives have a fitted effect of over 40% in size. Note: potency is the fitted concentration of half-maximal effect. A digest of the protocol:
as §1

Assay [15] can be described thus: Quantitative High-Throughput drug screen in 47 multiple myeloma cell lines against the NCATS MIPE library collection: XG1_PLB cell viability assay (AID 1919866). Note: nearly all actives have a fitted effect of over 35% in size. Note: potency is the fitted concentration of half-maximal effect. The method in brief: as §1
Assay [16] in a line: Quantitative High-Throughput drug screen in 47 multiple myeloma cell lines against the NCATS MIPE library collection: VP6_DJ cell viability assay (AID 1919867). Note: nearly all actives have a fitted effect of over 40% in size. Note: potency is the fitted concentration of half-maximal effect. A digest of the protocol: as §1
Assay [17] can be described thus: Quantitative High-Throughput drug screen in 47 multiple myeloma cell lines against the NCATS MIPE library collection: UTMC2_PLB cell viability assay (AID 1919868). Note: nearly all actives have a fitted effect of over 55% in size. Note: potency is the fitted concentration of half-maximal effect. A digest of the protocol:
as §1

Assay [18] can be described thus: Quantitative High-Throughput drug screen in 47 multiple myeloma cell lines against the NCATS MIPE library collection: PCM6_Riken cell viability assay (AID 1919870). Note: nearly all actives have a fitted effect of over 30% in size. Note: potency is the fitted concentration of half-maximal effect. The method in brief: as §1
The nature of assay [19]: Quantitative High-Throughput drug screen in 47 multiple myeloma cell lines against the NCATS MIPE library collection: RPMI8226_ATCC cell viability assay (AID 1919871). Note: nearly all actives have a fitted effect of over 30% in size. Note: potency is the fitted concentration of half-maximal effect. The method in brief:
as §1

Assay [20] has as its target Cytochrome P450 3A4 (Homo sapiens) (UniProt P08684). Description: qHTS for inhibitors of CYP3A4 against the NCATS DSHEA and TCM libraries (AID 1919971).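 Note: % is set by controls: 0 for no effect and ±100 for the full control effect; inhibition lowers luminescence from luciferin made by CYP3A4.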 A digest of the protocol: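 Luminescent P450-Glo format: compounds preincubated 15 min with enzyme and luciferin substrate, reaction run 30-45 min after NADPH regeneration solution. Intraplate controls: ketoconazole for CYP3A4 and CYP2C19, sulfaphenazole for CYP2C9.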

Sequence of Cytochrome P450 3A4 (Homo sapiens) (P08684 whole entry, looked up): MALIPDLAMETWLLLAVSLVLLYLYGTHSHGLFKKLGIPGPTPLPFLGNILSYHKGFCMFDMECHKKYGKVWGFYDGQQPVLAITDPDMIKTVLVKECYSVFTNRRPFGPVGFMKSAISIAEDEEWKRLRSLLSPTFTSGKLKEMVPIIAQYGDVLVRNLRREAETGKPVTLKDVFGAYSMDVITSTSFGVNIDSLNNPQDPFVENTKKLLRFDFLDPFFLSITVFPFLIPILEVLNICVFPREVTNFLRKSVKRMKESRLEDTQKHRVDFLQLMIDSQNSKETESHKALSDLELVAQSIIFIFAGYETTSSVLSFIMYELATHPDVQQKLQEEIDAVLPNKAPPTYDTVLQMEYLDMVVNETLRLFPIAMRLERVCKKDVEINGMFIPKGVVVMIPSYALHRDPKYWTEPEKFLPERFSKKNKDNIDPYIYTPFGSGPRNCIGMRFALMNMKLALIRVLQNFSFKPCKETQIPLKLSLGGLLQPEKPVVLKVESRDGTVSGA

In the case of `CCN[C@H]1C[C@H](C)S(=O)(=O)c2sc(S(N)(=O)=O)cc21`, the Potency entry in assay [1], in [2], in [3], in [4], in assay [5] and in assay [6] was “inactive” throughout. The Potency result in assay [7], in [8], in [9] and in assay [10] was “inactive” each time.

As to `Oc1c(Cl)cc(Cl)c2cccnc12`, the Potency in [1] was 26.4 µM (active); in [2], 20.9 µM (active); in [3] it was 9.35 µM (active); in assay [4], 16.6 µM (active); in assay [11], 10.5 µM (active); in [5], 6.62 µM (active). For the same molecule, the Potency is 10.5 µM (active) in assay [6]; 18.7 µM (active) in assay [12]; 8.33 µM (active) in assay [13]; 4.69 µM (active) in assay [14]; 11.8 µM (active) in [15]; 5.9 µM (active) in assay [16]. Moreover, the Potency in assay [17] is 11.8 µM (active); in [7], 9.35 µM (active); in [18], 9.35 µM (active); in assay [19], 18.7 µM (active); in assay [8] it was 26.4 µM (active); in [9], 18.7 µM (active). In addition, the Potency in assay [10] was 16.6 µM (active).

Take `C1CCC(C(CC2CCCCN2)C2CCCCC2)CC1` (stereo not drawn): the Potency in [1] was 14.8 µM (active); in assay [2] it was 18.7 µM (active); in [3], 8.33 µM (active); in assay [11] it was 14.8 µM (active); in assay [5] it was 9.35 µM (active); in [6] it was 10.5 µM (active). In addition, the Potency was 18.7 µM (active) in assay [12]; 20.9 µM (active) in assay [14]; 13.2 µM (active) in [15]; 8.33 µM (active) in assay [16]; 13.2 µM (active) in assay [17]; 18.7 µM (active) in assay [7]. The Potency in [19] was 11.8 µM (active); in assay [8], 23.5 µM (active); in [9], 8.33 µM (active); in assay [10], 9.35 µM (active).

Regarding `CCN1CCCC1CNC(=O)c1cc(S(N)(=O)=O)ccc1OC` (stereo not drawn), the Potency result in [1], in assay [2], in assay [3], in assay [4], in [6] and in assay [14] was “inactive” throughout. For the same molecule, the Potency result in assay [15], in assay [19], in [8], in assay [9] and in assay [10] was “inactive” in each case. In addition, in assay [12], the viability is 123%. Also, the Potency in [16] is 5.9 µM (active).

For the molecule `CC(=O)Oc1ccccc1C(=O)Nc1ncc([N+](=O)[O-])s1`, the Potency is 21.5 µM (active) in assay [1]; 38.2 µM (active) in assay [2]; 17.1 µM (active) in [3]; 42.9 µM (active) in assay [4]; 21.5 µM (active) in assay [11]; 13.6 µM (active) in assay [5]. The Potency in [6] was 24.1 µM (active); in [12], 38.2 µM (active); in assay [14], 24.1 µM (active); in assay [15] it was 30.3 µM (active); in assay [16], 17.1 µM (active); in assay [17], 13.6 µM (active). The figures for the Potency in assay [7], in [19] and in assay [9] were 13.6 µM (active), 19.1 µM (active) and 17.1 µM (active), respectively.

In the case of `O=NN(CCCl)C(=O)NC1CCCCC1`, the Potency entry in assay [1], in [2], in assay [3], in assay [4], in assay [6] and in assay [13] was “inactive” each time. Further, the Potency entry in [14], in [15], in assay [16], in assay [17], in assay [7] and in assay [18] was “inactive” each time. Moreover, the Potency entry in assay [9] and in assay [10] was “inactive” throughout.

With `O=C(O)c1cccnc1`, the Potency entry in assay [1], in assay [2], in assay [3], in [4], in assay [6] and in assay [13] was “inactive” throughout. The Potency result in assay [7], in [19] and in assay [8] was “inactive” each time. Also, the viability in assay [12] was 107%. For the same molecule, in assay [16], the Potency was 16.6 µM (active). Further, in [20], the outcome was inactive.

With `CCCCc1oc2ccc(NS(C)(=O)=O)cc2c1C(=O)c1ccc(OCCCN(CCCC)CCCC)cc1`, the Potency in assay [1] was 16.6 µM (active); in assay [2], 20.9 µM (active); in [3] it was 8.33 µM (active); in [11], 18.7 µM (active); in [5], 4.69 µM (active); in [6], 13.2 µM (active). Further, the Potency in [12] is 18.7 µM (active); in [14], 8.33 µM (active); in assay [15], 11.8 µM (active); in [16], 7.43 µM (active); in [7] it was 23.5 µM (active); in assay [18] it was 11.8 µM (active). Further, the Potency in [19] is 16.6 µM (active); in assay [8], 23.5 µM (active); in assay [9], 11.8 µM (active); in [10], 13.2 µM (active).

Take `CCCc1nc(C)c2c(=O)[nH]c(-c3cc(S(=O)(=O)N4CCN(CC)CC4)ccc3OCC)nn12`: the Potency in assay [1] is 4.69 µM (active); in [2] it was 8.33 µM (active); in assay [3], 4.18 µM (active); in assay [4] it was 3.72 µM (active); in assay [11], 5.9 µM (active); in [5], 5.9 µM (active). Moreover, the Potency was 7.43 µM (active) in [6]; 9.35 µM (active) in assay [12]; 4.69 µM (active) in assay [14]; 5.9 µM (active) in assay [15]; 5.9 µM (active) in assay [16]; 10.5 µM (active) in assay [17]. In addition, the Potency in assay [7] was 5.9 µM (active); in assay [18], 5.26 µM (active); in assay [19], 9.35 µM (active); in [8], 5.9 µM (active); in assay [9], 2.96 µM (active); in assay [10] it was 3.72 µM (active).

With `COc1ccc2c(c1)c(CC(=O)OCC(=O)O)c(C)n2C(=O)c1ccc(Cl)cc1`, the Potency result in assay [1], in assay [2], in assay [3], in assay [4], in assay [6] and in [13] was “inactive” throughout. The Potency entry in assay [14], in [15], in [18], in assay [19], in assay [8] and in assay [9] was “inactive” in each case. Further, in [10], the Potency result is “inactive”. The viability in [12] is 138%.

For the molecule `Nc1ccc(S(=O)(=O)Nc2ccccn2)cc1`, the Potency result in assay [1], in [2], in assay [3], in assay [4], in [6] and in assay [14] was “inactive” throughout. The Potency result in assay [15], in [16], in assay [7], in [18], in [8] and in assay [9] was “inactive” throughout. The Potency result in assay [10] is “inactive”.

For the molecule `COc1cc(NCc2ccc3nc(N)nc(N)c3c2C)cc(OC)c1OC`, the Potency in [1] is 1.48 µM (active); in assay [2] it was 14.8 µM (active); in assay [3], 0.935 µM (active); in assay [4], 3.72 µM (active); in assay [11], 1.48 µM (active); in assay [5], 6.62 µM (active). In addition, the Potency in assay [6] is 5.9 µM (active); in assay [12] it was 11.8 µM (active); in assay [13], 1.48 µM (active); in [14], 11.8 µM (active); in [15] it was 3.72 µM (active); in assay [16] it was 2.64 µM (active). In addition, the Potency in [17] is 0.743 µM (active); in assay [7], 1.66 µM (active); in assay [18], 4.69 µM (active); in assay [19], 16.6 µM (active); in [8], 18.7 µM (active); in assay [9], 2.64 µM (active). Also, the Potency in assay [10] is 20.9 µM (active).

Consider `CN1CCN(c2c(F)cc3c(=O)c(C(=O)O)cn4c3c2OCN4C)CC1`, for which the Potency entry in [1], in [2], in assay [3], in [4], in assay [5] and in [6] was “inactive” each time. For the same molecule, the Potency entry in [15], in [17], in assay [7], in assay [18], in assay [19] and in [8] was “inactive” each time. Further, the Potency result in assay [9] and in [10] was “inactive” each time.
